Rows were chosen to be rich in hits. Some 10% of all compounds tested hit in one or more screens of this group.
L3MBTL1 block = qHTS Assay for the Inhibitors of L3MBTL1; hit rate 0.66% among 230,000; Lethal(3)malignant brain tumor-like protein 1 (Homo sapiens), Q9Y468; Potency, µM (titrated, usually from 57.1 µM), for inactives: at the highest dose activity, negative = inhibition, most hits filed as inhibitors; AID 485360, 2010; AlphaScreen L3MBTL1–H3K9me1 peptide binding; note: % is set by controls: 0 for no effect and ±100 for the full control effect; nearly all actives have a fitted effect of over 60% in size
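AlphaScreen assay: L3MBTL1 (50 nM final) was preincubated 30 min at room temperature with biotinylated H3(1-15)K9me1 peptide (75 nM final), then 30 min with library compounds; streptavidin donor and nickel chelate acceptor beads (10 ug/mL final) added, 30 min dark.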
BAZ2B inh = qHTS Assay for Inhibitors of BAZ2B; Bromodomain adjacent to zinc finger domain protein 2B (Homo sapiens), Q9UIF8; AlphaScreen BAZ2B-H3K14Ac peptide displacement; Potency, µM (highest dose often 114 µM), for the others: at the top dose activity change, negative = inhibition, hits mostly inhibitors; hit rate 4.4% among 360,000; note: % is set by controls: 0 for no effect and ±100 for the full control effect; nearly all actives have a fitted effect of over 60% in size
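AlphaScreen displacement of biotin-H3(5-23)K14Ac peptide (50 nM final) from BAZ2B (50 nM final) in PBS pH 7.4, 0.01% Tween-20; complex preformed 30 min RT, then compounds (top 110 uM) 30 min RT, beads 20 min dark.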
JMJD2A Tudor = qHTS Assay for Inhibitors of JMJD2A-Tudor Domain; AlphaScreen JMJD2A-Tudor / H3K4me3 peptide binding; Potency, µM (titrated, usually from 114 µM), without a hit: at the highest dose activity change, negative = inhibition, actives largely listed as inhibitors; AID 504339, 2011; hit rate 4.4% among 390,000; Lysine-specific demethylase 4A (Homo sapiens), O75164; note: % is set by controls: 0 for no effect and ±100 for the full control effect; nearly all actives have a fitted effect of over 50% in size
GLS inhibitor = qHTS for Inhibitors of Glutaminase (GLS); GLS enzymatic activity, qHTS titration; Potency, µM (titrated, usually from 45.5 µM), without a hit: top-dose activity change, negative = inhibition, hits mostly inhibitors; hit rate 0.21% among 410,000; note: % is set by controls: 0 for no effect and ±100 for the full control effect
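hKGA in 45 mM KH2PO4 (pH 8.2), 0.02% Tween-20 with compound, then 1mM L-Glutamine (stock as added) plus glutamate oxidase/HRP/Amplex red coupling mix. Fluorescence read initially and after 30 min at RT; signal change reflects glutamate formation.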
HP1b chromo inh = HTS for Inhibitors of HP1-beta Chromodomain Interactions with Methylated Histone Tails; Chromobox protein homolog 1 (Homo sapiens), P83916; hit rate 0.56% among 390,000; AlphaScreen HP1-beta / biotin-H3K9me3 peptide binding; Potency, µM (highest dose often 114 µM), for inactives: top-dose activity change, negative = inhibition, hits mostly inhibitors; note: nearly all actives have a fitted effect of over 70% in size
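Compound inhibition of the preformed complex between 50 nM HP1-beta and 50 nM biotinylated H3K9me3 peptide was read by AlphaScreen. Buffer was PBS pH 7.4 with 0.01% Tween-20. Incubations ran 30 min at room temperature, with 10 ug/mL donor/acceptor beads.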
G9a block = qHTS Assay for Inhibitors of Histone Lysine Methyltransferase G9a. G9a H3K9 monomethylation, AlphaScreen, 2 h. AID 504332, 2011. Potency, µM (top dose mostly 102 µM), inactives show top-dose activity, negative = inhibition, usual class: inhibitors. Histone-lysine N-methyltransferase EHMT2 (Homo sapiens), Q96KQ7. hit rate 8.8% among 350,000; note: % is set by controls: 0 for no effect and ±100 for the full control effect; nearly all actives have a fitted effect of over 75% in size
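Readings reflect AlphaScreen signal from monomethyl-H3K9 antibody detection. HMT at 20 nM; substrate b-H3K9 500 nM; cofactor SAM 20 uM; 2 h RT reaction; compounds tested as titrations in qHTS with 15 min preincubation.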
An asterisk follows results filed as active; ? = inconclusive; · = not tested or not shown; ! = a repeat was not active; [ ] = another dose, or the depositor's remark. Calls come from the whole dose curve; as a rule, active = well fitted curve in the direction sought with a large enough effect; inconclusive = small, poorly fitted or top-dose-only effect, or another doubt; inactive = no such curve, though single readings can be large; an effect the other way counts as inactive or inconclusive. Potency is the fitted concentration of half-maximal effect.

SMILES	L3MBTL1 block	BAZ2B inh	JMJD2A Tudor	GLS inhibitor	HP1b chromo inh	G9a block
CC(=NCCN1CCCCC1)c1c(O)n(Cc2ccccc2)c(=O)[nH]c1=O	-3%	5%	-4%	-15%	39%	40µM*
CCOC(=O)c1cnc2c(ccc3ccccc32)c1Nc1ccc(C(C)=O)cc1	·	2%	-13%	2%	31%	-46%[59 µM]
CCCCn1c(O)c(C=NC2CCCCC2N)c(=O)[nH]c1=O (stereo not drawn)	·	?	-23%	3%	42%	4µM*
CCN1CCN(Cc2cc(Br)ccc2O)CC1	·	?	-7%	20%	11%	?
CCCCC(=O)Nc1c(C(=O)N2CCN(c3ccccc3F)CC2)oc2ccccc12	·	-15%	-17%	2%	21%	?
COc1ccccc1N1CCN(Cc2c(F)cccc2Cl)CC1	·	?	3%	·	29%	?
CCOC(=O)c1c(C)[nH]c(C)c1S(=O)(=O)NCC(=O)N1CCN(c2cc(Cl)ccc2C)CC1	·	?	?	-15%	5%	?
CC(C)NC(=O)N1CCC2(CC1)CCN(C(=O)Oc1ccccc1)CC2	·	·	·	·	·	-19%[12.7 µM]
CCOC(=O)C1(CCOc2ccccc2)CCN(Cc2cnc(SC)nc2)CC1	-5%	?	0%	-7%	64%	50µM*
Cc1ccccc1-n1c(O)c(/C=N/NC(=O)c2ccccc2O)c(=O)[nH]c1=S	?	45µM*	-28%[11.4 µM]	?	-8%	32%[59 µM]
CCOc1cc2c(cc1OCC)-n1cccc1C(c1c(O)cccc1OC)NC2 (stereo not drawn)	·	45µM*	50µM*	19%	-23%	-12%[2.33 µM]
Nn1c(COc2ccc(Cl)cc2)n[nH]c1=S	10%	-14%	32µM*	2%	-8%	1.8µM*
Cc1cc(N2CCCC2)ccc1C=C(C#N)C#N	·	-19%	-3%	-6%	40%	18%[59 µM]
Cc1ccccc1-n1c(/C=C/c2ccc(N(C)C)cc2)nc2ccccc2c1=O	·	22µM*	22µM*	2%	25%	-35%[59 µM]
CSc1ccc(CN2CCN(C(=O)Cc3ccccc3)CC2)cc1	·	·	20µM*	0%	?	·
NC(N)=NCCCCCCCCCCN=C(N)N	·	·	·	·	·	-1%[59 µM]
O=C1CC(N2CC=C(c3ccccc3)CC2)C(=O)N1c1ccc(F)cc1 (stereo not drawn)	-9%	-25%	?	-4%	7%	10µM*
CCN1C(=O)c2ccccc2Sc2ccc(NC(=O)c3ccc(C)c(F)c3)cc21	·	1%	?	2%	25%[57 µM]	2%[59 µM]
CCCCCn1c(=O)c(C(=O)Nc2cnccn2)c(O)c2ccccc21	6%	14%	45µM*	26%	9%	·
Oc1ccc(C[C@H]2NCCc3cc(O)c(O)cc32)cc1O	·	-19%	40µM*	3%	79µM*	?
Cc1cc(C=C2C(=O)NC(=S)NC2=O)c(C)n1C1CCCC1	-20%	79µM*	-23%	1%	25%	45µM*
c1ccc(CN2CCN(Cc3ccc4ccccc4c3)CC2)cc1	-4%	28µM*	0.79µM*	4%	?	1.4µM*
COc1ccc(CCNCc2ccc(C)s2)cc1OC	4%	-18%	-23%	-14%	5%	-28%
O=C(NC(O)C(Cl)(Cl)Cl)NC(O)C(Cl)(Cl)Cl (stereo not drawn)	·	·	·	5%	·	2%[12.7 µM]
CN1C(=O)C(Cc2ccsc2)C(=O)N(C)C1=O	?	-31%	-10%	17%	64%	11µM*
SMILES	L3MBTL1 block	BAZ2B inh	JMJD2A Tudor	GLS inhibitor	HP1b chromo inh	G9a block
COc1ccc(CC(=O)Nc2ccc(C#N)c(Cl)c2)cc1S(=O)(=O)N1CCOCC1	·	?	-10%	24%	18%	40µM*
CCCCCOc1c(OC)ccc2cc(C(=O)NCc3ccc4c(c3)OCO4)c(=O)[nH]c12	·	·	·	·	·	36%[59 µM]
Fc1ccc2c(c1)nnn2C1CCN(Cc2nnnn2CCc2ccccc2)CC1	-2%	?	-22%	13%	27%	50µM*
NC1CCCCC1N=Cc1c(O)n(Cc2ccc(F)cc2)c(=O)[nH]c1=O (stereo not drawn)	-6%	?	-17%	0%	17%	0.89µM*
COc1ccc(C(=O)CN2CCOCC2)cc1F	12%	-12%	-31%	9%	34%	28µM*
Cc1ccccc1Cn1cccc(C(=O)Nc2cc(Cl)ccc2C#N)c1=O	·	12%	-11%	-1%	11%[57 µM]	8%[59 µM]
c1ccc2c(CN3CCCCC3)c[nH]c2c1	-11%	-12%	12%	3%	55%	24%
COc1ccc2nc(NC(=O)c3nc(S(=O)(=O)Cc4cccc(C)c4)ncc3Cl)sc2c1	·	-16%	-17%	0%	41%	-5%[59 µM]
CCOc1ccc(CCNC(=O)c2cc3c(-c4cccc(OC)c4)nn(C)c3s2)cc1OCC	·	·	-24%	20%	13%	?
COc1ccccc1NC(=O)N(Cc1ccco1)C1CCN(C(C)=O)CC1	·	4%	-13%	-7%	50%	6%[59 µM]
NC(Cn1ccc(=O)c(O)c1)C(=O)O (stereo not drawn)	·	·	·	·	·	5%[2.33 µM]
Nc1nc2ccc(Cl)cc2c2nc(-c3ccco3)nn12	·	-4%	·	·	·	2.5µM*!
Cc1nn(CCC#N)c2c1P(=S)(N1CCCC1)OC(c1ccc(F)cc1)=N2 (stereo not drawn)	-5%	?	?	?	14µM*	16µM*
COc1ccccc1N1C(=O)NC(=O)/C(=C/c2ccc3c(c2)Cc2ccccc2-3)C1=O	6%	50µM*	79µM*	-3%	60%	?
Cc1cccc(N2C(=O)CC(=O)NC2=O)c1	32%[11.4 µM]	-2%	-17%	1%	41%	?
Cc1ccc(N2C(=O)/C(=C/c3ccc(CN(CCC#N)S(C)(=O)=O)o3)C(=O)NC2=S)cc1C	?	40µM*	·	·	·	8.9µM*
CCCN(CCC)[C@H]1CCc2c(F)ccc(O)c2C1	·	·	·	·	·	50µM*
Cc1ccc(CN2CCN(Cc3ccccc3)CC2)cc1	-1%	?	-18%	21%	11%	·
CC(C)c1ccc(N=Cc2c(O)n(C3CC3)c(=S)[nH]c2=O)cc1	-2%	-18%	-4%	1%	40%	?
COc1ccc(CCNCc2c(OC)ccc3ccccc23)cc1	·	35µM*	22µM*	-1%	?	14µM*
CCCN1CCO[C@@H]2c3cc(O)ccc3OC[C@H]21	6%	-3%	-9%	32%	76%	18µM*!
c1ccc(CCn2nnnc2CN2CCC(n3nnc4ccccc43)CC2)cc1	9%	1%	-11%	0%	36%	-6%

Screens (PubChem)
